Shown are actives, neighbours in structure and some others; about 19% of the full set was active somewhere.
DT40 TDP1 CPT: growth inhibition of DT40 Tdp1-/-;hTDP1 cells with camptothecin (screen for TDP1 inhibitors) | Potency, µM (series often up to 46.2 µM), inactives show top-dose activity change, negative = growth inhibition, usual class: inhibitors | chicken DT40 Tdp1-/-;hTDP1 cells + 20 nM CPT, ATP luminescence, 48 h | 12% of 420,000 active; also: potency is read from the fitted curve at half-maximal effect; nearly all actives have a fitted effect of over 55% in size
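Chicken DT40 Tdp1-/- cells stably complemented with human TDP1 were seeded at 400 cells/well in medium containing 20 nM camptothecin, exposed to pin-transferred compounds, and grown at 37 °C for at least 48 hr. Viability was read as ATP luminescence.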
HT1080-NT tox: kills 2HG-producing HT-1080-NT fibrosarcoma cells; HT-1080-NT fibrosarcoma viability, CellTiter-Glo ATP luminescence, 48 h; Potency, µM (series often up to 46.1 µM), for the others: top-dose activity, negative = less viability, hits mostly cytotoxic; 1.6% of 360,000 active;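 also: NT is the 2HG producing partner of a matched IDH1 knockdown line; potency is read from the fitted curve at half-maximal effect; 0% = DMSO-treated cells and -100% = media-only wells without cells; nearly all actives have a fitted effect of over 55% in size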
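750 cells/well, RPMI + 5% FBS; 2 h settle, compound pin-transfer, 48 h at 37 degrees C. CellTiter-Glo 10 min RT, luminescence. Normalized to DMSO and media-only wells.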
HT1080 IDH1KD tx: kills HT-1080 cells with IDH1 knockdown | 2% of 360,000 active | AID 686971 | HT-1080 IDH1 knockdown viability, ATP luminescence, 48 h | Potency, µM (doses to about 46.1 µM), for inactives: at the highest dose activity, negative = toxicity, usual class: cytotoxic;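 also: potency is read from the fitted curve at half-maximal effect; 0% = DMSO wells and -100% = cell-free medium wells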
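Cytotoxicity counter-line: IDH1KD HT-1080, 48 h, CellTiter-Glo. Curves classed by r2, magnitude and activity.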
ELG1 repair inh: ELG1-dependent DNA repair inhibition. HEK293T ELG1-luciferase reporter, luminescence, 16 h; DNA damage induced by 5-fluorouridine. Potency, µM (series often up to 46.1 µM), for the others: at the highest dose activity change, negative = inhibition, most hits filed as inhibitors. 2.3% of 330,000 active; also: potency is read from the fitted curve at half-maximal effect; nearly all actives have a fitted effect of over 55% in size
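In this reporter screen, reduction of luminescence relative to DMSO vehicle indicated activity. Compounds and 5-fluorouridine were added together to 2,000 cells per well, incubated for 16 hr at 37 °C, then developed with ONE-Glo.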
DT40 TDP1 no CPT: qHTS for Inhibitors of human tyrosyl-DNA phosphodiesterase 1 (TDP1): qHTS in cells in absence of CPT; DT40 Tdp1-/- hTDP1 cells, no CPT, ATP luminescence, 48 h; Potency, µM (titrated, usually from 46.2 µM), for inactives: at the highest dose activity change, negative = growth inhibition, usual class: inhibitors; 15% of 420,000 active; also: potency is read from the fitted curve at half-maximal effect; nearly all actives have a fitted effect of over 55% in size
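No-CPT arm: Tdp1-/-;hTDP1 DT40 cells (400/well) plus compounds, incubated ≥48 hr at 37 °C. Readout CellTiter-Glo luminescence.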
IL1B secr inh: inhibitors of inflammasome signaling (IL-1 beta secretion) | THP-1 LPS/ATP IL-1B secretion, AlphaLISA, 16 h; active compounds read low | 4.7% of 360,000 active | activity change, % at 57.5 µM | AID 743279; in the data active = activity change below about -50%; inconclusive = mostly about -30% to -49%
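THP-1 cells pretreated 1 hr with compounds (up to 57.5 uM final), then stimulated with LPS (250 ng/mL final) plus ATP (1.25 mM final); secreted IL-1B measured by AlphaLISA after 16 hr, decreased signal indicating inhibition.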
Numbers without * were called inactive; ? = inconclusive; nt = no result given; [ ] = dose if it differs, or a comment. Unless noted, calls follow the shape of the dose curve; as a rule, active = well fitted curve in the direction sought with a large enough effect; inconclusive = small, poorly fitted or top-dose-only effect, or another doubt; inactive = no such curve, though single readings can be large; an effect the other way counts as inactive or inconclusive. Unless noted, % is scaled to controls: 0 for no effect and ±100 for the full control effect.

SMILES | DT40 TDP1 CPT | HT1080-NT tox | HT1080 IDH1KD tx | ELG1 repair inh | DT40 TDP1 no CPT | IL1B secr inh
N#Cc1ccccc1NC(=O)COC(=O)c1ccc2c(c1)OCO2 | 1.7% | 1.7% | 0.0% | 17.9% | ? | 3.5
O=S(=O)(Nc1cccc(-c2ccc(N3CCCCC3)nn2)c1)c1cccs1 | 0.3% | nt | nt | nt | -21.7% | nt
COc1ccc(CNC(=O)c2ccc3ccccc3n2)cc1OC | ? | ? | -10.3% | 16.4µM* | ? | -0.6
O=C(CN1C(=O)CSc2ccc(S(=O)(=O)N3CCCCC3)cc21)NCc1ccc(F)cc1Cl | 23.1µM* | nt | nt | nt | ? | nt
COC(=O)c1sccc1NC(=O)c1c(F)c(F)c(F)c(F)c1F | ? | 18.4µM* | ? | nt | ? | -101.9*
Nc1ncnc2c1ncn2[C@@H]1O[C@H](CO)[C@@H](O)[C@@H]1O | 0.461µM* | 15.9% | -1.9% | nt | 0.366µM* | -2.7
CCc1ccc(NC(=O)CSc2ccc3nnc(CCNS(=O)(=O)c4ccc(OC)cc4)n3n2)cc1 | -19.2% | nt | nt | nt | ? | nt
N#CC(c1ccc(Cl)cc1)c1ccc2c(C(F)(F)F)cc(C(F)(F)F)nc2n1 (centres undefined) | 0.651µM* | 10.3µM* | 14.6µM* | ? | 0.581µM* | -105.4*
COC(=O)c1ccc(-c2sc3nc(N4CCOCC4)c4c(c3c2N)CC(C)(C)OC4)o1 | ? | 3.2% | -14.2% | 5.17µM* | ? | 7.0
Cc1ccc(-n2ncc(C(=O)NCCN3CCc4ccccc4C3)c2C2CCN(C(=O)OC(C)(C)C)CC2)cc1 | 20.6µM* | nt | nt | nt | 18.4µM* | nt
COc1ccc(-n2nc3c(N4CCCC(C(=O)NCc5cccc(F)c5)C4)nnc(C)c3c2C)cc1 (centres undefined) | 8.2µM* | nt | nt | nt | 13µM* | nt
CC(C)(C)c1ccc(Oc2nc3ccccn3c(=O)c2/C=C(\C#N)c2nc3ccccc3[nH]2)cc1 | 1.5% | nt | nt | nt | -2.7% | nt
OCC1(CCc2ccccc2)CCCN(CCCc2ccccc2)C1 (centres undefined) | ? | -10.2% | ? | -3.7% | ? | -72.6*
CCC(=NNS(=O)(=O)c1ccc(C)cc1)c1ccc(OC)c(C)c1 | -2.7% | 2.2% | 8.1% | nt | ? | -5.8
COCCn1c(C)cc(C(=O)CSc2nc3ccccc3c(=O)[nH]2)c1C | 16.4µM* | -8.6% | ? | ? | 14.6µM* | 8.3
CN(C)S(=O)(=O)c1ccc(NC(=O)Cn2ccsc2=N)cc1 | -13.1% | 23.0% | 0.3% | 7.5% | -6.8% | -4.2
O=C(C(Cl)Cl)N1c2ccccc2OCC1c1ccccc1 (centres undefined) | 18.4µM* | -10.5% | -19.0% | -1.4% | 14.6µM* | -8.8
COC(=O)C(C)N1C(=O)S/C(=C\c2cc(C)n(-c3ccccn3)c2C)C1=O (centres undefined) | 13µM* | 4.7% | 0.3% | ? | ? | 4.9
COc1ccccc1C(C)NCC(=O)c1c(C)[nH]c2ccccc12 (centres undefined) | 11.2µM* | nt | nt | nt | 17.8µM* | nt
O=C(CSc1nc2ccccc2s1)NC(=O)NCc1ccco1 | -0.1% | 14.8% | 3.2% | 0.0% | 0.9% | 28.7
O=C(Nc1ccc(Br)cc1)C1CCN(c2ncccn2)CC1 | -24.7% | nt | nt | nt | ? | nt
O=NN(CCF)C(=O)NC1CCS(=O)(=O)CC1 | ? | 11.7% | 8.8% | nt | ? | 32.0
O=C(OCc1cc(=O)n2nc(-c3cccs3)sc2n1)c1ccccc1Br | -3.0% | nt | nt | nt | -19.5% | nt
Cc1cc(C)cc(Nc2cc(=O)n(C3CCCCC3)c(=O)[nH]2)c1 | ? | ? | ? | ? | 18.4µM* | 22.2
CCC(CC)c1nn2c(=O)cc(COc3ccc(NC(=O)c4ccc(C)cc4)cc3)nc2s1 | ? | nt | nt | nt | -19.8% | nt
COc1ccc(C(CC(=O)O)N2C(=O)CCC2=O)cc1 (centres undefined) | -0.1% | 17.5% | 8.2% | 15.4% | -2.6% | 13.9

High-throughput results from PubChem.
